# This is one part of a sample in which hits are shown more often than they occur.
# NOMO-1 viab: STK33 inhibitor candidate reducing NOMO-1 cell viability | NOMO-1 AML viability, CellTiter-Glo luminescence, 72 h | inhibition, % (test concentration not listed) | 37,000 compounds, 7.5% hits; in the data active = inhibition above about 80%; inconclusive = no clear call, values can overlap the other calls
# STK33 inh: human STK33 kinase inhibition. Q9BYT3. ADP-Glo luminescence, MBP substrate. inhibition, % at 12.5 µM. 27,000 compounds, 0.44% hits. AID 2322; in the data active = inhibition above about 20%; inconclusive = no clear call, values can overlap the other calls
# Target sequence (Q9BYT3 whole entry, looked up): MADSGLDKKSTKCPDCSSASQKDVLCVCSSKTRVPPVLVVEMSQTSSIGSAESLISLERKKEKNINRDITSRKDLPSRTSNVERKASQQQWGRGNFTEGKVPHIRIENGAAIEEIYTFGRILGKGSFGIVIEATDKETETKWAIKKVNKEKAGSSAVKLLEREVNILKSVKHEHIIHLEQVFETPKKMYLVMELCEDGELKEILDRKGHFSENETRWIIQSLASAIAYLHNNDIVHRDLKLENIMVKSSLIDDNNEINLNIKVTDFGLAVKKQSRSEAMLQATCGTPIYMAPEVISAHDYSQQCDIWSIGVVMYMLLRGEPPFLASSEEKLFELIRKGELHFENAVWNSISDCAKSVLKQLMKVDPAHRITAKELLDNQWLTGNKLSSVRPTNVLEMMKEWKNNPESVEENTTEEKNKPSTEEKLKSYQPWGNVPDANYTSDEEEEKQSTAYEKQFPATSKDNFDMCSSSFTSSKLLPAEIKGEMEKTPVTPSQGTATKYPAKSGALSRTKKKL
# MITF inhib: blocks MITF activity; 37,000 compounds, 0.28% hits; TRPM1 promoter luciferase, luminescence, 24 h; inhibition, % (no concentration beside the values); in the data active = inhibition above about 85%; inconclusive = no clear call, values can overlap the other calls; inactive = below about 68%;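 also: human melanocyte line stably carrying TRPM1 promoter luciferase reporter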
# p53 PUMA act: mutant p53 pathway reactivation; SW480 PUMA-promoter luciferase; 28,000 compounds, 1.5% hits; AID 624151; activation, % at 9.98 µM; in the data active = activation above about 52%; inconclusive = no clear call, values can overlap the other calls
# * = called active by the depositor; ? = inconclusive; . = no result given.
SMILES,NOMO-1 viab,STK33 inh,MITF inhib,p53 PUMA act
CC12CCC(=O)C=C1CCC1(C)C2(C)CCC2(C)C(C(=O)CO)CCC21C (configuration not stated),93.7*,7.7,30.2,.
CC(CN1CCCCC1)NC(=O)c1cc(-c2ccccn2)nc2ccc(Br)cc12 (configuration not stated),24.1,-2.4,-3.0,-8.5
Cc1cc2oc(C(=O)Nc3nnc(SCc4ccccc4)s3)c(C)c2cc1C,-4.9,-4.4,-15.2,27.9
O=C(CC1C(=O)N(c2ccc(F)cc2)C(=S)N1CCN1CCOCC1)Nc1ccc(F)cc1 (configuration not stated),12.3,-1.5,-7.5,5.2
Cc1ccccc1OCC(=O)Nc1cccc(NC(=O)C(C)C)c1,29.7,-4.9,-25.0,61.7*
Cc1nnc(SCC(=O)Nc2cccc(Cl)c2Cl)s1,16.5,-0.8,-13.9,15.1
Cc1ccc(S(=O)(=O)Nc2ccc3c(c2)CC(=O)N([C@H](C)CO)C[C@H](C)[C@H](CN(C)Cc2ccc4c(c2)OCO4)O3)cc1,31.4,1.3,9.7,.
C[C@@H]1CN([C@@H](C)CO)C(=O)Cc2cc(NC(=O)Nc3ccc4c(c3)OCO4)ccc2O[C@@H]1CN(C)Cc1ccc2c(c1)OCO2,6.1,-0.6,8.5,.
C[C@H]1CN([C@@H](C)CO)C(=O)Cc2cc(NC(=O)Nc3ccc4c(c3)OCO4)ccc2O[C@H]1CN(C)Cc1ccc(-c2ccccc2)cc1,92.3*,3.4,19.8,.
CC(=O)NCCc1nc2cc(NC(=O)Nc3ccccc3)ccc2n1C,6.0,3.2,-18.5,3.5
Cc1ccccc1OCC1CN(CN(CC(C)C)CC(C)C)C(=O)O1 (configuration not stated),21.3,-0.1,3.8,.
O=c1c(C=Nc2ccccc2)c(Nc2ccccc2)[nH]n1-c1ccccc1,102.1*,0.9,25.1,.
Cc1ccc(NC(=O)CSc2nnnn2-c2ccc(Cl)c(C(=O)O)c2)cc1C,24.2,-2.2,5.4,7.9
C[C@H](CO)N1C[C@H](C)[C@H](CN(C)Cc2ccc3c(c2)OCO3)Oc2ccc(NC(=O)Cc3ccccc3)cc2C1=O,108.7*,.,-6.5,.
CC(C)(C)c1ccc(C(=O)Nc2ccc(NC(=O)c3ccccc3F)cc2)cc1,125.2*,.,9.5,.
COc1ccc(C(O)CNC(=O)/C=C/c2ccccc2)cc1 (configuration not stated),112.4*,-1.8,10.4,-68.0
COc1cc2c(cc1NC(=O)CSc1nnc(N)s1)oc1ccccc12,19.7,10.0,-146.8,117.4*
Cc1ccc(OCC(=O)Nc2ccc3oc(-c4ccc(F)cc4Cl)nc3c2)cc1,45.7,0.1,40.1,-8.0
Nc1cc(N)cc(C(=O)OCN2C(=O)c3ccccc3C2=O)c1,9.6,.,-5.1,.
COc1ccc(C)cc1CN1CCC(CNC(=O)Nc2cc(Cl)ccc2C)CC1,121.8*,-2.7,24.4,-12.4
COc1ccc2nc(Sc3c([N+](=O)[O-])nc(C)n3Cc3ccccc3)[nH]c2c1,102.3*,0.2,53.4,?
CCOC(=O)c1c(CSc2nc(C)cc(C)n2)nc2c3ccccc3ccn12,2.8,1.1,-111.4,90.4*
O=C(CC1(O)C(=O)N(CCc2ccccc2)c2ccc(Br)cc21)c1ccncc1 (configuration not stated),114.3*,0.5,-1.7,8.5
Cc1ccc(OCC(=O)Nc2sc(C)c(C)c2C(N)=O)cc1,29.5,-5.0,-38.0,35.2
COc1cccc(/C=C/C(=O)O)c1C(C)C,2.4,-0.5,-30.9,.
SMILES,NOMO-1 viab,STK33 inh,MITF inhib,p53 PUMA act
CCN1C(=O)C(O)(CC(=O)c2ccco2)c2cc(Br)ccc21 (configuration not stated),122.2*,3.0,-1.4,-6.6
C[C@H](CO)N1C[C@H](C)[C@H](CN(C)S(=O)(=O)c2cccs2)Oc2ccc(NC(=O)Nc3ccc(F)cc3)cc2C1=O,21.3,.,-69.3,-31.4
Cc1ccnc(NS(=O)(=O)c2ccc(NC(=O)c3cc4c(s3)CCCC4)cc2)n1,.,4.9,.,7.1
CC(Oc1cccc(NC(=O)c2cccc([N+](=O)[O-])c2)c1)C(=O)c1cccc(Cl)c1 (configuration not stated),-1.5,2.1,33.0,7.7
CCOc1ccc(-c2nnc(SCC(=O)O)n2-c2ccccc2)cc1,-8.8,9.9,-10.8,-3.8
C[C@@H]1CN([C@@H](C)CO)C(=O)c2cc(NS(=O)(=O)c3ccc(F)cc3)ccc2O[C@@H]1CN(C)Cc1ccc(Oc2ccccc2)cc1,111.5*,.,28.7,.
N#Cc1c(N)nc(Sc2ccc(Cl)cc2)c(C#N)c1-c1ccccc1,101.5*,.,9.8,.
CCC(=O)Nc1ccc(Cl)c(NC(=O)COc2ccccc2C)c1,0.6,3.3,-75.1,106.7*
CCc1c(O)nc(SCC(=O)Nc2ccc(OC)cc2)n(-c2ccccc2)c1=O,-2.7,-2.4,-4.4,-0.9
CN(C)S(=O)(=O)c1ccc2c(c1)/C(=C/c1cc3c([nH]1)CCCC3)C(=O)N2,72.8,22.2,-61.3,.
O=C(Nc1ncnc2sc3c(c12)CCCCC3)c1ccc(F)cc1,108.9*,.,0.8,.
Cn1nnnc1SCC(=O)Nc1cccc(C(=O)O)c1,-14.8,-1.2,-9.3,-0.7
C[C@H](CO)N1C[C@H](C)[C@H](CN(C)Cc2ccc(Cl)c(Cl)c2)Oc2c(NC(=O)c3ccc(-c4nccs4)cc3)cccc2C1=O,108.1*,.,65.7,.
Cc1nn(C)c(-c2n[nH]c(=S)n2-c2ccc(CC(=O)O)cc2)c1Br,-14.4,2.2,-0.8,4.0
CC1(C)C(=O)C=CC2(C)C1CC(O)C1(C)C3=CCC(c4ccoc4)C3(C)CCC21 (configuration not stated),118.6*,1.3,77.4,.
CC(C)(C)c1ccc(-c2nc(=O)[nH]n2-c2ccccc2)cc1,.,.,.,-9.1
CN(CC(=O)Nc1ccc([N+](=O)[O-])cc1)S(=O)(=O)c1cc(Cl)ccc1Cl,16.5,3.3,11.5,-2.1
O=C1c2ccccc2C(Nc2ccc(S(=O)(=O)N3CCOCC3)cc2)N1Cc1ccccc1Cl (configuration not stated),.,.,.,1.7
COc1ccc(CCNC(=O)c2nc3ccccc3c(=O)n2-n2cccc2)cc1OC,-0.2,.,-10.7,.
C[C@@H]1CN([C@@H](C)CO)C(=O)c2cc(NC(=O)Nc3ccc(C(F)(F)F)cc3)ccc2O[C@H]1CN(C)S(=O)(=O)c1cccs1,93.1*,.,-7.3,.
C[C@]12CCC(=O)C=C1CC[C@@H]1C2CC[C@@]2(C)C1CC[C@@H]2C(=O)CO (some centres not stated),12.6,-0.7,4.6,-10.7
Cc1coc(C)c1C(=O)CC1(O)C(=O)N(CCc2ccccc2)c2ccccc21 (configuration not stated),22.7,1.0,21.9,-1.9
O=c1c(C=Nc2ccccc2)c(O)c2c(n1-c1ccccc1)CCCC2,.,.,.,-13.4
COc1ccc(/C=C/C(=O)NCc2ccccc2)cc1,-2.8,.,-46.2,.
CCCCN1C(=O)C(O)(CC(=O)c2ccco2)c2cc(Br)ccc21 (configuration not stated),113.0*,-7.0,10.1,.
C[C@H]1CN([C@@H](C)CO)C(=O)c2cccc(NC(=O)Nc3ccc(F)cc3)c2O[C@H]1CN(C)Cc1ccc(C(=O)Nc2ccccc2N)cc1,127.2*,.,-14.3,.

# Screening results deposited in PubChem by Broad Institute.
